PubChem BioAssay (NCI)
The panel holds about 83,000 compounds, 20% with a hit somewhere; the sample as a whole holds those more often.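 Compound tested at a single concentration for 48 hours in 96-well plates; a percent growth value below 10 was scored as active.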 Active and inactive are the calls of the source.

Experiments:
Test in all cases: NCI-60 one-dose screen, 48 h (100 = growth as untreated, 0 = no growth, -100 = all killed)
NCI-H226 lung = details: 10 µM unless noted
NCI-H322M lung = details: 10 µM unless noted
HOP-62 NSCLC = details: 10 µM unless noted
NCI-H460 lung = details: 10 µM unless noted
HOP-92 NSCLC = details: 10 µM
NCI-H522 lung = details: 10 µM unless noted
A549/ATCC NSCLC = details: 10 µM unless noted
786-0 renal = details: 10 µM unless noted
COLO 205 colon = details: 10 µM unless noted
DU-145 prostate = details: 10 µM unless noted
K-562 leukemia = details: 10 µM unless noted
MALME-3M melanoma = details: 10 µM unless noted
MDA-MB-231 breast = details: 10 µM unless noted
RXF 393 renal = details: 10 µM unless noted
SF-268 CNS = details: 10 µM unless noted
SF-295 CNS = details: 10 µM unless noted
SF-539 CNS = details: 10 µM unless noted
UACC-257 melanoma = details: 10 µM unless noted
M14 melanoma = details: 10 µM unless noted
NCI-H23 lung = details: 10 µM unless noted

Measured: growth

CCOC(=O)c1c(N)c(C#N)cn1-c1cc(OC)c(OC)c(OC)c1
inactive: NCI-H226 lung 110% | NCI-H322M lung 101% | HOP-62 NSCLC 101% | NCI-H460 lung 104% | HOP-92 NSCLC 79.1% | NCI-H522 lung 104% | A549/ATCC NSCLC 101% | 786-0 renal 103% | COLO 205 colon 122% | DU-145 prostate 110% | K-562 leukemia 105% | MALME-3M melanoma 102% | MDA-MB-231 breast 100% | RXF 393 renal 112% | SF-268 CNS 111% | SF-295 CNS 99% | SF-539 CNS 92.6% | UACC-257 melanoma 111% | M14 melanoma 109%

NC(N)=Nc1ccc(Oc2cccc(NC(N)=Nc3ccc(I)cc3F)c2)cn1
active: HOP-92 NSCLC -3.49%
inactive: NCI-H226 lung 84.3% | NCI-H322M lung 53.1% | HOP-62 NSCLC 66.9% | NCI-H460 lung 40.6% | NCI-H522 lung 41.2% | A549/ATCC NSCLC 57.9% | 786-0 renal 80.8% | COLO 205 colon 39.7% | DU-145 prostate 88.3% | K-562 leukemia 46.1% | MALME-3M melanoma 75.5% | MDA-MB-231 breast 62.8% | SF-268 CNS 36.3% | SF-295 CNS 47.3% | SF-539 CNS 60.3% | UACC-257 melanoma 75.6%

Cn1cc(-c2cc(N)n3nc(-c4cn(C)c5ccccc45)cc3n2)c2ccccc21
active: K-562 leukemia 7.81%
inactive: NCI-H226 lung 113% | NCI-H322M lung 98.5% | HOP-62 NSCLC 108% | NCI-H460 lung 93.3% | HOP-92 NSCLC 88.8% | NCI-H522 lung 109% | A549/ATCC NSCLC 75.8% | 786-0 renal 63.7% | COLO 205 colon 123% | DU-145 prostate 88.1% | MALME-3M melanoma 84% | MDA-MB-231 breast 76.4% | RXF 393 renal 95.6% | SF-268 CNS 100% | SF-295 CNS 95.9% | SF-539 CNS 84.1% | UACC-257 melanoma 107% | M14 melanoma 32.1%

Cn1ccnc1C(=O)/C=C/c1ccc(NC(=O)c2c(F)c(F)c(F)c(F)c2F)cc1
inactive: NCI-H226 lung 103% | NCI-H322M lung 94.8% | HOP-62 NSCLC 120% | NCI-H460 lung 105% | HOP-92 NSCLC 123% | NCI-H522 lung 94.3% | A549/ATCC NSCLC 101% | 786-0 renal 101% | COLO 205 colon 124% | DU-145 prostate 106% | K-562 leukemia 80.7% | MALME-3M melanoma 104% | MDA-MB-231 breast 108% | SF-268 CNS 96% | SF-295 CNS 106% | SF-539 CNS 108% | UACC-257 melanoma 113%

COc1ccc(-n2c(/C=C3\C(=O)Nc4ccccc43)ccc2CO)cc1
inactive: NCI-H23 lung 104% | HOP-62 NSCLC 95.1% | NCI-H460 lung 113% | HOP-92 NSCLC 91.5% | NCI-H522 lung 89.6% | A549/ATCC NSCLC 97% | 786-0 renal 99.1% | COLO 205 colon 114% | DU-145 prostate 106% | K-562 leukemia 90.9% | MALME-3M melanoma 72.2% | MDA-MB-231 breast 95% | RXF 393 renal 99.7% | SF-268 CNS 99.2% | SF-295 CNS 105% | SF-539 CNS 97.5% | UACC-257 melanoma 105%

O=C(c1ccc(Cl)cc1)C1[C@H](c2ccc(Cl)cc2)[C@@H](c2ccccc2)NC12C(=O)Nc1ccccc12 (stereo not given in full)
inactive: NCI-H226 lung 53.5% | NCI-H322M lung 65.5% | HOP-62 NSCLC 69.6% | NCI-H460 lung 32.7% | HOP-92 NSCLC 50.4% | NCI-H522 lung 78% | A549/ATCC NSCLC 42.6% | 786-0 renal 64.2% | DU-145 prostate 65.1% | K-562 leukemia 33.6% | MALME-3M melanoma 78.7% | MDA-MB-231 breast 53.6% | RXF 393 renal 48% | SF-268 CNS 48.1% | SF-295 CNS 45.6% | SF-539 CNS 74.8% | UACC-257 melanoma 75.2% | M14 melanoma 50.2%

CN1CCN(Cc2ccc(NC(=O)c3cncc(C#Cc4cnc5ccc(N6CCN(C)CC6)nn45)c3)cc2C(F)(F)F)CC1
active: NCI-H460 lung -82.4% | HOP-92 NSCLC -16.1% | A549/ATCC NSCLC -71.4% | 786-0 renal -84.6% | DU-145 prostate -94.2% | K-562 leukemia -59% | MDA-MB-231 breast -66.7% | RXF 393 renal -89.9% | SF-268 CNS -50.7% | SF-295 CNS -78.4% | SF-539 CNS -98% | M14 melanoma -45.8%
inactive: NCI-H226 lung 28% | NCI-H322M lung 35.5% | HOP-62 NSCLC 28.8% | NCI-H522 lung 82.1% | COLO 205 colon 38.9% | MALME-3M melanoma 68.3% | UACC-257 melanoma 101%

CCCCCc1ccc(S(=O)(=O)Nc2cccc(-c3csc(NC(=O)CCCCCN4CCN(CCO)CC4)n3)c2)cc1
inactive: NCI-H226 lung 92.7% | NCI-H322M lung 87.5% | HOP-62 NSCLC 85.1% | NCI-H460 lung 23.9% | HOP-92 NSCLC 62.7% | NCI-H522 lung 77.2% | A549/ATCC NSCLC 74.5% | 786-0 renal 68.3% | COLO 205 colon 72.8% | DU-145 prostate 83% | MALME-3M melanoma 29.8% | MDA-MB-231 breast 75.7% | SF-268 CNS 83.2% | SF-295 CNS 91.5% | SF-539 CNS 67.3% | UACC-257 melanoma 86.7%
active: K-562 leukemia -21.3%

O=C1/C(=C/C=C/c2ccco2)SC(=S)N1c1ccccc1
active: RXF 393 renal -33.5%
inactive: NCI-H322M lung 87.2% | HOP-62 NSCLC 104% | NCI-H460 lung 91.2% | NCI-H522 lung 58% | A549/ATCC NSCLC 52.9% | 786-0 renal 71.1% | COLO 205 colon 83.2% | DU-145 prostate 97.6% | K-562 leukemia 64.6% | MALME-3M melanoma 15.5% | MDA-MB-231 breast 80.3% | SF-268 CNS 108% | SF-295 CNS 91.3% | SF-539 CNS 90.3% | UACC-257 melanoma 83.2% | M14 melanoma 40.7%
